IP6K1 inhibitor – Primary qHTS assay for small molecule inhibitors of Inositol hexaphosphate kinase 1 (IP6K1) | Inositol hexakisphosphate kinase 1 (Homo sapiens), Q92551 | IP6K1 kinase, ADP-Glo luminescence, 2 h; hits give low values | 140,000 tested, 0.81% active | activity change, % (series mostly up to about 58 µM); in the data active = activity change below about -25%; note: % is set by controls: 0 for no effect and ±100 for the full control effect
Target sequence (Q92551 whole entry, looked up): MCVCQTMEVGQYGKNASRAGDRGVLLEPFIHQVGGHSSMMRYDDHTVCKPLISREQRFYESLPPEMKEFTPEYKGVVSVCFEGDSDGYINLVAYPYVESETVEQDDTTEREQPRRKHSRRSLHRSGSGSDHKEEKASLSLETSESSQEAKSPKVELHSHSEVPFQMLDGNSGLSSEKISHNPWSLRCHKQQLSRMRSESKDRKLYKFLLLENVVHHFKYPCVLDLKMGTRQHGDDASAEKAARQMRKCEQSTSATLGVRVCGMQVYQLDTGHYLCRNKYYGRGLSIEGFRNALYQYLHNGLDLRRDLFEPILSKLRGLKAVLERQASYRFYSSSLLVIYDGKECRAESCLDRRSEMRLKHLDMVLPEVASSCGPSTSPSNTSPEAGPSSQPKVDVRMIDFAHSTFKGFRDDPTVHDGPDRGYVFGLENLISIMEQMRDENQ
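ADP-Glo luminescence measures ADP made by human IP6K1 during a 2 h RT reaction with ATP/IP6 (mix at 1.3 mM/130 uM); top library doses 57.5 and 19.1 uM final.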
KDM5B inhibitor – Primary screen for KDM5B Histone Demethylases FDH-coupled qHTS; KDM5B demethylase, FDH-coupled NADH fluorescence (FDH is formaldehyde dehydrogenase); Potency, µM (doses to about 57.7 µM), most hits filed as inhibitors; 220,000 tested, 2.6% active; active = well fitted inhibition curve with a large enough effect; inconclusive = small, poorly fitted or top-dose-only effect; inactive = no such curve, though single readings can be large or run the other way; note: potency is the fitted concentration of half-maximal effect; 0% is about no effect; nearly all actives have a fitted effect of over 70% in size
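Measured: NADH fluorescence change, 30 min, RT. System: KDM5BΔAP 200 nM final, H3K4me3 peptide, α-KG, Fe(II), ascorbate, NAD⁺ plus FDH, pH 7.5 HEPES. Compounds: titrated, 10 min pre-incubation with enzyme.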
Numbers without * were called inactive; i = inactive; ? = inconclusive; nt = no result given. Compounds with a hit are over-represented: about 2.8% of the library has one in this group of screens.

SMILES	IP6K1 inhibitor	KDM5B inhibitor
Cc1nn2c(c1-c1cccnc1N1CCOCC1)N(CCc1ccccc1)CCC2	7.5	?
O=C1COc2ccc(-c3ccncc3)nc2CN1Cc1ccccc1F	1.5	35.5µM*
COc1ccc2c(c1)OCC(C(=O)NCc1csc(N3CCCC3)n1)C2 (stereo unspecified)	17.1	14.1µM*
COc1ccc(OC)c(CN2CCCn3nc(C)c(-c4cccnc4N4CCOCC4)c32)c1	9.7	12.6µM*
O=C(NCc1ccccc1C(F)(F)F)C1CCCN(c2cnn(Cc3ccccc3)c(=O)c2)C1 (stereo unspecified)	19.2	i
COc1ccc(C(=O)N2CCCN(c3nnc4ccc(Cl)cn34)CC2)cn1	13.2	22.4µM*
O=C(NCC12CC3CC(C1)CC(CNC(=O)c1ccc(Cl)cc1)(C3)C2)c1ccc(Cl)cc1	nt	i
CCC(=O)Nc1ccc(-c2c(-c3ccc(C)cc3)nn(-c3ccc(F)cc3)c2OC(C)=O)cc1	-7.6	?
COc1c(Cl)cc(C(=O)Nc2cc(-c3nc4ccccc4[nH]3)ccc2C)cc1Cl	-3.5	?
O=C(Cc1cccc(F)c1)N1CCOc2ccc(CN3CCc4ccccc4C3)cc2C1	-12.8	i
Cn1c(COc2ccccc2Cl)n[nH]c1=S	nt	i
CS(=O)(=O)c1ccc(CN2C[C@@H]3OCC(=O)N(Cc4ccc(F)cc4)[C@@H]3C2)cc1	-11.5	?
CC(NC(=O)c1ccc(-c2nnc3ccc(NC(=O)C4CCC4)cn23)cc1)c1cccs1 (stereo unspecified)	-6.5	28.2µM*
CCOC(=O)C1C2C=CC(C3CC23)C1C(=O)OCc1ccccc1Cl (stereo unspecified)	nt	i
COc1ccc(-c2nccc3c(=O)cc(N(C)C)oc23)cn1	-17.7	39.8µM*
O=C(C1CC1)N1CCN(c2nccc(Nc3ccccc3Cl)n2)CC1	15.5	nt
c1ccc(Cc2noc(-c3nc(-c4ccc5c(c4)OCO5)no3)n2)cc1	-13.0	35.5µM*
Cc1cc(C)cc(OCc2cc(=O)n3cc(C)sc3n2)c1	-12.6	i
Cc1ccc(CN(C)C(=O)c2cnc3ccccc3n2)c(C)c1	nt	i
O=C(CNC(=O)N1CC(=O)Nc2ccccc21)Nc1ccc2c(c1)OCO2	nt	i
CN1Cc2cccn2CC1CNC(=O)c1cnn(C)c1 (stereo unspecified)	15.0	22.4µM*
CCCC(NC(=O)c1sccc1C)c1ccccc1 (stereo unspecified)	nt	i
O=C(NC1CCCC1)c1cc2n(n1)CC(c1ccc3c(c1)OCO3)OC2 (stereo unspecified)	4.5	?
CC(Sc1ccc(F)c(Cl)c1)C(=O)NC(C)(C)C (stereo unspecified)	nt	i
Cc1nn(-c2ccccc2)c(C)c1CN(C)S(=O)(=O)c1ccc(F)cc1	nt	i
SMILES	IP6K1 inhibitor	KDM5B inhibitor
O=C(C1CCCCC1)N1CC(=O)N(C2Cc3ccccc3C2)CC(O)C1 (stereo unspecified)	8.5	nt
CSc1ccc(-c2cccc(C(=O)NCCNC(=O)Nc3ccccc3)c2)cc1	3.5	nt
COc1cn(CC(=O)Nc2ccc(C(N)=O)cc2)c(CSc2ccccc2)cc1=O	nt	i
CCC(=O)Nc1ccc2nnc(-c3ccc(C(=O)Nc4ccc5c(c4)OCCO5)cc3)n2c1	-4.2	i
CC(=O)Nc1ccc(S(=O)(=O)[C@H]2CS(=O)(=O)C[C@@H]2N2CCC(C)CC2)cc1	nt	i
COc1cccc(-c2cn3cc(C(=O)Nc4ccc(C)cc4)nc3s2)c1	9.3	nt
COCCOc1ccc(C(=O)N[C@@H]2CN(C(=O)Nc3ccc(F)cc3)CCC[C@H]2O)cc1	12.5	i
C[S+](=O)([O-])N1CC2(Cc3ccccc31)CN(C(=O)c1ccccc1)C2	-11.8	i
CC1CCN(CC(=O)NC(c2cccs2)C(C)C)CC1 (stereo unspecified)	nt	i
COc1ccc(F)cc1-c1ccc(CN2CCC(NC(=O)Nc3ccc(Cl)cc3)C2)cc1 (stereo unspecified)	25.1	nt
Cc1ccnc(NCCNC(=O)C2CCC(=O)N(CC3CCCCC3)C2)c1 (stereo unspecified)	-10.3	28.2µM*
O=C(NCCN1CCOCC1)c1ccc(-c2ccc(N3CCSCC3)nc2)cc1	11.0	28.2µM*
Cc1noc2c(-c3cccnc3N3CCOCC3)cc(-c3ccccc3)nc12	4.9	35.5µM*
Cc1cn2nc(C(=O)NCc3ccccc3)cc2c(=O)[nH]1	3.2	?
COc1ccc(CN2Cc3[nH]cnc3C[C@H]2c2nc(-c3ccncc3)no2)cc1	8.9	28.2µM*
CC(=O)Nc1ccc(S(=O)(=O)N[C@H]2CO[C@H]3[C@@H]2OC[C@@H]3n2nnnc2Oc2ccc(-n3ccnc3)cc2)cc1	-8.5	i
COc1ccc2[nH]c(CNc3cc(C4CC(N)C4)nc(C)n3)cc2c1 (stereo unspecified)	-11.5	20µM*
